PubChem BioAssay AID1159580 (chemical genetic matrix, 2015)
Several values for one entry are separate records, joined by “and”; a condition that tells them apart may be missing. Identical values can stand only once. Hit rate of the full screen: of about 5,500 compounds, about 2,000 (36%) were called active. About 18% were inconclusive and are not listed. No stated cut-off is given here; in the data, active means normalized growth mostly below about 0.91 (no sharp cut-off); inconclusive means no clear call, values can overlap the other calls; inactive means mostly above about 0.92. This is one part of the list.

Assay: chemical genetic growth profiling, strain panel (AID 1159580);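 further: tested at 20 µM; growth read once vehicle control cultures reached saturation at 30 °C; 1 = growth at the plate median or of vehicle wells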
Settings: S. cerevisiae deletion strains, growth OD

Measured: normalized growth

CCCc1cc(=O)[nH]c(=S)[nH]1
inactive: locus YAL013W, strain DEP1, stronger effect = lower value 1.02 | locus YAL021C, strain ccr4, stronger effect = lower value 1.02 | locus YAL026C, strain drs2, stronger effect = lower value 1.03 | locus YAL030W, strain snc1, stronger effect = lower value 1.02 | locus YBL061C, strain skt5, stronger effect = lower value 1.03 | locus YBR009C, strain hhf1, stronger effect = lower value 1.02 | locus YBR021W, strain FUR4, stronger effect = lower value 0.987 | locus YBR023C, strain chs3, stronger effect = lower value 1.02 | locus YBR171W, strain sec66, stronger effect = lower value 1.04 | locus YBR229C, strain ROT2, stronger effect = lower value 1 | locus YBR231C, strain swc5, stronger effect = lower value 1 | locus YBR279W, strain paf1, stronger effect = lower value 0.988 | locus YCL011C, strain gbp2, stronger effect = lower value 1.01 | locus YCL016C, strain dcc1, stronger effect = lower value 1.01 | locus YCL029C, strain bik1, stronger effect = lower value 0.994 | locus YCL069W, strain vba3, stronger effect = lower value 1.02 | locus YCR088W, strain abp1, stronger effect = lower value 1.01 | locus YDL005C, strain med2, stronger effect = lower value 1.03 | locus YDL035C, strain GPR1, stronger effect = lower value 1.01 | locus YDL040C, strain nat1, stronger effect = lower value 1.01 | locus YDL074C, strain BRE1, stronger effect = lower value 1.03 | locus YDL101C, strain DUN1, stronger effect = lower value 1.01 | locus YDL134C, strain PPH21, stronger effect = lower value 1.01 | locus YDL185W, strain tfp1, stronger effect = lower value 1.02 | locus YDL192W, strain arf1, stronger effect = lower value 1 | locus YDR001C, strain nth1, stronger effect = lower value 1.01 | locus YDR069C, strain doa4, stronger effect = lower value 1.01 | locus YDR101C, strain arx1, stronger effect = lower value 0.985 | locus YDR137W, strain rgp1, stronger effect = lower value 1.02 | locus YDR150W, strain NUM1, stronger effect = lower value 1.01 | locus YDR159W, strain sac3, stronger effect = lower value 0.995 | locus YDR162C, strain NBP2, stronger effect = lower value 1.02 | locus YDR195W, strain ref2 0.999 | locus YDR297W, strain sur2, stronger effect = lower value 1.01 | locus YDR318W, strain mcm21, stronger effect = lower value 0.985 | locus YDR334W, strain swr1, stronger effect = lower value 1.03 | locus YDR335W, strain msn5, stronger effect = lower value 1.01 | locus YDR388W, stronger effect = lower value 0.989 | locus YDR392W, strain spt3, stronger effect = lower value 0.997 | locus YDR502C, strain sam2, stronger effect = lower value 0.989 | locus YEL003W, strain gim4, stronger effect = lower value 1.01 | locus YEL037C, strain rad23, stronger effect = lower value 1.03 | locus YEL061C, strain CIN8 (second series), stronger effect = lower value 1.03 | locus YEL061C, strain CIN8, stronger effect = lower value 1.01 | locus YER015W, strain faa2, stronger effect = lower value 1.01 | locus YER016W, strain bim1, stronger effect = lower value 1 | locus YER110C, stronger effect = lower value 0.991 | locus YER111C, strain swi4, stronger effect = lower value 1 | locus YER155C, strain BEM2 (second series), stronger effect = lower value 1.04 | locus YER155C, strain BEM2, stronger effect = lower value 1.01 | locus YER167W, strain BCK2, stronger effect = lower value 1.01 | locus YFR010W, strain ubp6, stronger effect = lower value 1.02 | locus YGL078C, strain dbp3, stronger effect = lower value 0.996 | locus YGL086W, strain mad1, stronger effect = lower value 0.987 | locus YGL167C, strain pmr1, stronger effect = lower value 1.02 | locus YGL173C, strain kem1, stronger effect = lower value 1.04 | locus YGL227W, strain vid30, stronger effect = lower value 1.03 | locus YGL240W, strain doc1, stronger effect = lower value 1 | locus YGL248W, strain PDE1, stronger effect = lower value 1.01 | locus YGL253W, strain hxk2, stronger effect = lower value 0.995 | locus YGR078C, strain PAC10, stronger effect = lower value 1 | locus YGR135W, strain pre9, stronger effect = lower value 0.994 | locus YGR229C, strain SMI1, stronger effect = lower value 1.02 | locus YGR252W, strain gcn5, stronger effect = lower value 0.901 | locus YHR013C, strain ard1, stronger effect = lower value 1.09 | locus YHR027C, strain rpn1, stronger effect = lower value 1.01 | locus YHR030C, strain SLT2, stronger effect = lower value 1.02 | locus YHR079C, strain IRE1 (second series), stronger effect = lower value 0.983 | locus YHR079C, strain IRE1, stronger effect = lower value 1.03 | locus YHR094C, strain hxt1, stronger effect = lower value 0.993 | locus YHR129C, strain ARP1, stronger effect = lower value 1.02 | locus YHR142W, strain chs7, stronger effect = lower value 1.05 | locus YHR200W, strain rpn10, stronger effect = lower value 1.01 | locus YIL066C, strain RNR3, stronger effect = lower value 1 | locus YIL073C, strain SPO22, stronger effect = lower value 0.955 | locus YIL125W, strain kgd1, stronger effect = lower value 1 | locus YIR030C, strain dcg1, stronger effect = lower value 0.998 | locus YJL092W, strain hpr5, stronger effect = lower value 1.02 | locus YJL095W, strain BCK1 (second series), stronger effect = lower value 1.02 | locus YJL095W, strain BCK1, stronger effect = lower value 1.01 and 0.999 | locus YJL115W, strain asf1, stronger effect = lower value 1.02 | locus YJL129C, strain trk1, stronger effect = lower value 1.01 | locus YJL134W, strain LCB3, stronger effect = lower value 1.01 | locus YJL154C, strain vps35, stronger effect = lower value 1 | locus YJL164C, strain tpk1, stronger effect = lower value 1.02 | locus YJL166W, strain qcr8, stronger effect = lower value 1.04 | locus YJL168C, strain set2, stronger effect = lower value 0.989 | locus YJL187C, strain SWE1 (second series), stronger effect = lower value 1.01 | locus YJR043C, strain POL32, stronger effect = lower value 1 | locus YJR066W, strain TOR1, stronger effect = lower value 0.971
